Bioassay records: PubChem, several laboratories
ADAM10 inh: ADAM10 inhibition, QFRET primary screen | O14672 | recombinant ADAM10, EDANS/DABCYL FRET peptide cleavage, 3 h | 0.62% of 370,000 active | AID 720582 | inhibition, % at 7 µM;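 active means inhibition above a per-campaign cutoff equal to the mean of compounds falling between control-based bounds plus 3 SD, cut at about 20% in these data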;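 further: 0% = DMSO wells while the 100% control is not disclosed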
proKLK7 act: proKLK7 (human) activation, primary screen; P49862; purified proKLK7, EDANS-DABCYL substrate fluorescence; 100% is mature enzyme control, 0% vehicle; activation, % at 7 µM; 0.9% of 370,000 active; AID 652039;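 active means activation above the mean of all tested compounds plus 3 SD, computed per campaign excluding outliers beyond control limits, cut at about 13% in these data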
rCAG RNA binder: binds r(CAG) RNA repeats; inhibition, % at 3 µM; AID 651821; 1.3% of 370,000 active; r(CAG) RNA repeat, TO-PRO-1 dye displacement fluorescence;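 active means inhibition above the plate cutoff, the mean of all test compounds on that plate plus 3 SD, cut at about 35% in these data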;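 further: 0% = DMSO alone and 100% = 100 µM mitoxantrone as full dye displacement; higher means more dye released from RNA so lower well fluorescence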
MPTP block: blocks calcium-induced mitochondrial swelling; isolated mouse mitochondria, Ca2+ swelling absorbance, 30 min; inhibition, % at 10 µM; 1.4% of 360,000 active; AID 602449;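 active means inhibition of 50% or more, scaled per plate between neutral and stimulator controls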;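 further: 0% = DMSO wells given calcium and 100% = 1 mM EGTA wells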
ADAM17 inh: inhibitors of human ADAM17 | recombinant ADAM17, EDANS/DABCYL FRET peptide cleavage | P78536 | inhibition, % at 6.95 µM | 0.83% of 370,000 active;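 active means inhibition above the mean of compounds lying between control limits plus 3 SD, set per campaign, cut at about 8.5% in these data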;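 further: 0% = DMSO-only wells as the low control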
Pemphigus Ab inh: human desmoglein-3 autoantibody binding inhibition; P32926; DSG3-coupled beads, scFv-anti-DSG3-GFP binding, flow cytometry; hits give low values; binding (percent of control), % at 10 µM; 0.48% of 310,000 active; AID 588358;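 active means binding more than 3 SD below its plate's average and above zero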;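 further: hits lower antibody fragment binding to DSG3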
Target sequence (P32926 whole entry, looked up, the tested form may be a part): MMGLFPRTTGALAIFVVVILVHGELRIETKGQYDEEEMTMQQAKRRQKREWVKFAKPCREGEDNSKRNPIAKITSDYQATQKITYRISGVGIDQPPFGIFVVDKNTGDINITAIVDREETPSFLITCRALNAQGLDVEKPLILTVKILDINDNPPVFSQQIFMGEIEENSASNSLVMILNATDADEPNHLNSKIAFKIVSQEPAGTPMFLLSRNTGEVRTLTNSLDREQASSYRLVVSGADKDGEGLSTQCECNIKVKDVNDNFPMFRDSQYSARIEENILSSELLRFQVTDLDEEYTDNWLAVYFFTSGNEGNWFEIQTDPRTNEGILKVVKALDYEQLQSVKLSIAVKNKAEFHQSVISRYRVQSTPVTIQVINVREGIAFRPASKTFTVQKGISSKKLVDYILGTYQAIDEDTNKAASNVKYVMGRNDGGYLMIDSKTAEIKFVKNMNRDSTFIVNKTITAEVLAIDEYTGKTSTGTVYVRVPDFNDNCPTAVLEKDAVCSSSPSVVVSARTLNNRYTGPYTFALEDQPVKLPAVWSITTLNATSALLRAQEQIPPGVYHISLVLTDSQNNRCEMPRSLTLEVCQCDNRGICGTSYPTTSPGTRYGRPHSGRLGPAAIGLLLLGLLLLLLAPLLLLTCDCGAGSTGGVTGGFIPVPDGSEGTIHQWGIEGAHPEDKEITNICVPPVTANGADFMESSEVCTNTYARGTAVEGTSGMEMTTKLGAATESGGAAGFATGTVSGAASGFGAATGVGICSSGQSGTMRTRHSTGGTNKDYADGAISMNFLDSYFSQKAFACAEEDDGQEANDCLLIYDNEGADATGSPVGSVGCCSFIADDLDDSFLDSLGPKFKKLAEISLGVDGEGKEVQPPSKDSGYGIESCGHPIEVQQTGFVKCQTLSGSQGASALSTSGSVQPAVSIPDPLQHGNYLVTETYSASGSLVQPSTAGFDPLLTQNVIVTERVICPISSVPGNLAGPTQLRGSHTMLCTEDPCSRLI
KLK7 act conf: proKLK7 activation, confirmation | shares compounds with proKLK7 act | 68% of 3,200 active | AID 686949 | purified proKLK7, EDANS-DABCYL substrate fluorescence; scaled: vehicle 0, mature enzyme 100 | activation, % at 7 µM;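 active means activation, as change over the incubation, above the mean of all tested compounds plus 3 SD, cut at about 13% in these data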
EDANS interfere: counter-screen for kallikrein-7 activators: EDANS-DABCYL optical interference. shares compounds with proKLK7 act. EDANS-DABCYL substrate fluorescence interference, no enzyme, 4 h; solvent 0%, active enzyme control 100%. activation, % at 7 µM. 80% of 3,200 active. AID 686952;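 active means activation above the all-compound mean plus 3 SD, ignoring values outside control-based bounds, cut at about 4.8% in these data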;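 further: value is the 4 h activation minus the activation read at time zero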
K7 EDANS ctr: optically interferes with EDANS-DABCYL fluorescence, kallikrein-7 activator counter-screen. shares compounds with proKLK7 act. EDANS-DABCYL peptide fluorescence interference, no enzyme. EC50, µM. 20% of 250 active;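 active means compounds that raise the fluorescence signal in this interference counterscreen, with EC50 at or below 10 µM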;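 further: intact quenched peptide substrate alone read at 355 nm excitation and 520 nm emission; signal is fluorescence gain from T0 to T4 after four hours at room temperature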
Active calls of the source: *. The list is not random: actives were taken first. Their share in the collection is about 4.7%.

How did CCOC(=O)c1cc2c(=O)n3ccccc3nc2n(C(C)C)c1=NC(=O)c1ccco1 do in these assays?
ADAM10 inh: inactive; proKLK7 act: 43.8*; rCAG RNA binder: -6.3; MPTP block: -0.2; ADAM17 inh: inactive; Pemphigus Ab inh: 109.1; KLK7 act conf: 59.1*; EDANS interfere: 51.1*

Results for CSc1n[nH]c(-c2cccs2)n1 ?
ADAM10 inh: 2.6; proKLK7 act: 0.1; rCAG RNA binder: 2.6; ADAM17 inh: -2.1

What do the screens show for `O=C(CC(SCCO)c1ccc2c(c1)OCO2)c1cccs1` (centres undefined)?
ADAM10 inh: -1.9; proKLK7 act: 14.0*; rCAG RNA binder: -3.6; MPTP block: -0.3; ADAM17 inh: -2.5; Pemphigus Ab inh: 99.1; KLK7 act conf: 26.2*; EDANS interfere: 26.7*

What do the screens show for `CC(=O)NC(Cc1ccccc1)P(=O)(O)O` (centres undefined)?
ADAM10 inh: -0.9; proKLK7 act: 0.1; rCAG RNA binder: 0.5; ADAM17 inh: -0.4

How did O=c1c2ccccc2[nH]c2ccc(F)cc12 do in these assays?
ADAM10 inh: inactive; proKLK7 act: -5.8; rCAG RNA binder: 2.3; MPTP block: -0.8; ADAM17 inh: inactive; Pemphigus Ab inh: 100.1

Results for O=C1c2ccccc2NC(c2ccco2)N1NS(=O)(=O)c1ccccc1 (centres undefined) ?
ADAM10 inh: -242.2; proKLK7 act: 14.2*; rCAG RNA binder: -0.4; MPTP block: -1.6; ADAM17 inh: -87.1; Pemphigus Ab inh: 103.2; KLK7 act conf: 2.6; EDANS interfere: 4.8*

Results for CC(=O)OC[C@@H]1CN(Cc2cccc(C(F)(F)F)c2)C[C@H](n2cnc3c(NCc4ccco4)ncnc32)O1 ?
ADAM10 inh: -3.5; proKLK7 act: 0.8; rCAG RNA binder: 2.7; MPTP block: 0.3; ADAM17 inh: 5.3

How did Nc1ccc(Cl)cc1C(=O)OCC(=O)NC1CCS(=O)(=O)C1 (centres undefined) do in these assays?
ADAM10 inh: inactive; proKLK7 act: 13.9*; rCAG RNA binder: -0.4; MPTP block: -1.5; ADAM17 inh: -393.6; Pemphigus Ab inh: 93.4; KLK7 act conf: 22.5*; EDANS interfere: 18.6*; K7 EDANS ctr: inactive

Results for CC(=O)NN1C(=O)/C(=C\c2ccc(O)cc2)SC1=S ?
ADAM10 inh: 1.6; proKLK7 act: -0.2; rCAG RNA binder: -39.4; MPTP block: 0.7; ADAM17 inh: -0.9; Pemphigus Ab inh: 106.6

What do the screens show for `CN(C)c1ccccc1-c1cc(NC=O)c2ncc(-c3cccc(C(F)(F)F)c3)n2c1`?
ADAM10 inh: -94.6; proKLK7 act: 107.0*; rCAG RNA binder: -31.2; MPTP block: 2.8; ADAM17 inh: -29.9; KLK7 act conf: 177.7*; EDANS interfere: 144.0*

What do the screens show for `CC(=NNc1cc(C)c2ccccc2n1)c1ccccn1`?
ADAM10 inh: -11.0; proKLK7 act: 0.0; rCAG RNA binder: 1.6; ADAM17 inh: -4.9

What do the screens show for `CC(C)Cn1c(N)c(C(=O)NCCN2CCOCC2)c2nc3ccccc3nc21`?
ADAM10 inh: inactive; proKLK7 act: 56.5*; rCAG RNA binder: 1.6; MPTP block: 0.0; ADAM17 inh: -441.4; Pemphigus Ab inh: 94.9; KLK7 act conf: -93.3; EDANS interfere: -107.8

What do the screens show for `Cc1ccc(Cn2cc(COC(=O)NCCc3c[nH]c4ccccc34)nn2)cc1`?
ADAM10 inh: 2.0; proKLK7 act: -0.6; rCAG RNA binder: 6.9; ADAM17 inh: -2.6
